From ChEMBL document CHEMBL1201862, “PubChem BioAssay data set” (2004)
“And” between values parts separate entries of the source, which are not always exact repeats. Equal entries are not always repeated. About 11,000 (3.5%) of roughly 310,000 compounds were called active. Roughly 4% stayed inconclusive and do not appear here. This is one part of a sample in which actives are shown more often than they occur. The rule behind the calls is not given here.

What follows are compounds tested against T1, 4'-phosphopantetheinyl transferase ffp (Bacillus subtilis) (UniProt Q9F4F7) (assay: qHTS Assay for Inhibitors of Bacillus subtilis Sfp phosphopantetheinyl transferase (PPTase).).
T1 sequence (whole entry): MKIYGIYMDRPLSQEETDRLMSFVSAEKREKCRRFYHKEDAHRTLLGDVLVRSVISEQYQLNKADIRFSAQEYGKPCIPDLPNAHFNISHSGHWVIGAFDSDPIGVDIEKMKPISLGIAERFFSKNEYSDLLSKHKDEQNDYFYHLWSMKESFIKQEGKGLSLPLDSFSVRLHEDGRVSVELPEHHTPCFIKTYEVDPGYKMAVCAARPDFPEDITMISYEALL
Assay type: functional
With `N[C@H](CCC(=O)O)C(=O)O` the Potency was 44.7 µM (active) and 56.2 µM (active).
In the case of `N[C@@H](CCC(=O)O)C(=O)O`, the Potency is reported as 50.1 µM (active).
